ASM inhibitor: blocks human secretory acid sphingomyelinase; placental ASM, HMU-PC fluorogenic substrate, 60 min; hit rate 0.006% among 340,000; P17405; Potency, µM (doses to about 57.5 µM), for the others: at the top dose activity change, negative = inhibition, actives largely listed as inhibitors; note: potency is the fitted concentration of half-maximal effect
Target sequence (P17405 47-631 limits assumed): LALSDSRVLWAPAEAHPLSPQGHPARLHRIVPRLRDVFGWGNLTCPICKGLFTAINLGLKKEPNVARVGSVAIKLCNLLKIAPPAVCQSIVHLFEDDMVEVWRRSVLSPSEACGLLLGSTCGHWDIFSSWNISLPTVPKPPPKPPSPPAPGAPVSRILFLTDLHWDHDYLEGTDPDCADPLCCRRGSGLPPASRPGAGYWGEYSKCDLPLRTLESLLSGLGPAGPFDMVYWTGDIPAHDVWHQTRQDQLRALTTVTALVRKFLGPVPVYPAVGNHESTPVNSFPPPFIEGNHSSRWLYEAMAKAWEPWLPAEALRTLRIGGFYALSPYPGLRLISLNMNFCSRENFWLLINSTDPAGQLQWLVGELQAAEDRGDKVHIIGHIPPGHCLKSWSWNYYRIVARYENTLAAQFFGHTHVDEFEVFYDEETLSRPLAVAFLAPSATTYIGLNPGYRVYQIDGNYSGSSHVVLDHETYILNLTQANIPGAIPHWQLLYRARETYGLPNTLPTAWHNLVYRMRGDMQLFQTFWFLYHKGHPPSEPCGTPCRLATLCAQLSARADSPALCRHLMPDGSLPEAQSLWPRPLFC
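HMU-PC0 cleavage (9 uM final) by human placental ASM, 60 min at 37 °C following 10 min compound exposure at RT; stopped at pH 10, fluorescence Ex 386/Em 447 nm.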
KCNH2 3.1 block: inhibitors of human KCNH2 3.1 potassium channel isoform; U2OS KCNH2 3.1, thallium flux FluxOr; active compounds read low; activity change, % (tested at about 1.8 µM); hit rate 0.95% among 340,000;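 active = maximum activity change below -70%; inconclusive = maximum activity change from -70% to -50%; inactive = maximum activity change above -50%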;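 note: thallium influx rate constant from kinetic fluorescence after stimulation buffer; % is set by controls: 0 for no effect and ±100 for the full control effect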
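Thallium flux via FluxOr fluorescence (Red40 quencher, 45 min loading) in U2OS cells virally expressing the KCNH2 3.1 isoform (1.77 x 10^8 /mL virus, overnight at 37 C). Rate constants from 2-min kinetic reads post-stimulation, normalised to positive and negative controls.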
IDH1 R132H inh: blocks human mutant IDH1 R132H enzyme; hit rate 0.093% among 390,000; O75874; AID 602179; Potency, µM (top dose mostly 76.6 µM), for the others: top-dose activity change, negative = inhibition, actives largely listed as inhibitors; IDH1-R132H enzyme, NADPH consumption, diaphorase/resazurin fluorescence; note: potency is the fitted concentration of half-maximal effect; % is set by controls: 0 for no effect and ±100 for the full control effect; nearly all actives have a fitted effect of over 65% in size
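IDH1-R132H (0.5 ug/mL) preincubated 30 min with compound, then NADPH (0.016 mM) and alpha-KG (2 mM) added; 80 min at RT, pH 7.5. Remaining NADPH coupled via diaphorase/resazurin to fluorescence (540/590 nm); concentration-response curves normalized to no-enzyme control.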
Anesthetic bind: binds horse apoferritin like a general anesthetic; Potency, µM (doses to about 77.5 µM), without a hit: top-dose activity change, negative = displacement, actives largely listed as inhibitors; apoferritin/1-aminoanthracene competitive binding, fluorescence; P02791; AID 485281; hit rate 0.074% among 350,000; note: potency is the fitted concentration of half-maximal effect; % is set by controls: 0 for no effect and ±100 for the full control effect; nearly all actives have a fitted effect of over 20% in size
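Probe: 1-aminoanthracene (50% saturated, PBS). Protein: horse-spleen apoferritin, 10 uM. Incubation: 10 min, room temperature. Detection: 380 nm excitation, 535 nm emission. Analysis: normalized response, four-parameter Hill.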
KCNH2 WT inh: inhibitors of human wildtype KCNH2 potassium channel | hit rate 0.37% among 340,000 | Q12809 | activity change, % at 1.84 µM | AID 720551 | U2OS, BacMam KCNH2, thallium flux FluxOr; active compounds read low;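 active = maximum activity change below -70%; inconclusive = maximum activity change between -70% and -50%; inactive = maximum activity change above -50%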; note: % is set by controls: 0 for no effect and ±100 for the full control effect
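U2OS cells were transduced with wild-type KCNH2 virus (2.03 x 10^8 / mL) for 4 h at room temperature, then cultured overnight at 37 C. Thallium flux was read with FluxOr dye. Rate constants were normalized to DMSO controls.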
Resorufin autofl: counter-screen for mutant IDH1 inhibitors: fluorescence interference. shares compounds with IDH1 R132H inh. Resorufin detection reagent fluorescence interference, cell-free. inhibition of signal, % at 51.2 µM. 750 tested, under 10 active. AID 623980;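 note: 0% = wells with normal resorufin and full inhibition = wells lacking resorufin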
IDH1 WT: inhibits human wild-type IDH1, mutant selectivity check; shares compounds with IDH1 R132H inh; WT IDH1 enzyme, NADPH diaphorase/resazurin fluorescence; Potency, µM (highest dose often 115 µM), for the others: top-dose activity change, negative = inhibition, usual class: inhibitors; hit rate 9% among 750; AID 623995;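 note: potency is the fitted concentration of half-maximal effect; 0% = full WT IDH1 enzyme control and full inhibition = no enzyme wells; nearly all actives have a fitted effect of over 55% in size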
mIDH1 confirm: mutant IDH1 (human) inhibition, confirmed. shares compounds with IDH1 R132H inh. IDH1 R132H enzyme, NADPH diaphorase/resazurin fluorescence. Potency, µM (top dose mostly 76.6 µM), for inactives: at the top dose activity change, negative = inhibition, actives largely listed as inhibitors. hit rate 83% among 750; note: potency is the fitted concentration of half-maximal effect; nearly all actives have a fitted effect of over 50% in size
Starred values were filed as active, the others as inactive; i = inactive; ? = inconclusive; · = not tested or not shown; [ ] = remark or other dose. An excerpt weighted towards active compounds, which were near 1.2% of everything screened. Unless noted, calls come from the whole dose curve; as a rule, active = well fitted curve in the direction sought with a large enough effect; inconclusive = small, poorly fitted or top-dose-only effect, or another doubt; inactive = no such curve, though single readings can be large; an effect the other way counts as inactive or inconclusive.

SMILES	ASM inhibitor	KCNH2 3.1 block	IDH1 R132H inh	Anesthetic bind	KCNH2 WT inh	Resorufin autofl	IDH1 WT	mIDH1 confirm
COc1ccc(N(C(=O)Cc2cccs2)C(C(=O)NC2CCCCC2)c2cccn2C)cc1 (centres undefined)	1%	0	?	-15%	0	-3	15%	40µM*
COCCn1c(C)cc(O)c(C(c2cccc(F)c2)N2CCN(c3ccccc3)CC2)c1=O (centres undefined)	·	·	-14%	1%	·	·	·	·
Cc1ccc(N2C(=O)CCSC23C(=O)N(Cc2ccc(F)cc2)c2ccccc23)cc1 (centres undefined)	·	·	?	0%	·	·	·	·
C=CCc1ccc(OCC(O)CN2CCN(c3ccccc3OC)CC2)c(OC)c1 (centres undefined)	1%	-8	1%	-8%	-5	·	·	·
COc1cc(OC)cc(-c2nnc(NC(=O)CCS(=O)(=O)c3ccc(F)cc3)o2)c1	2%	-75*	7%	·	0	·	·	·
CCCCC(NC(=O)CCc1c(C)c2cc3c4c(oc3c(C)c2oc1=O)CCCC4)C(=O)O (centres undefined)	81%	6	46µM*	-2%	3	-8	-7%	25µM*
O=C(CCc1ccccc1)Nc1ccnn1C1CCN(C/C=C/c2ccccc2)CC1	5%	?	-11%	-5%	22	·	·	·
O=C(c1cnc(N2CCOCC2)c2ccccc12)N1CCN(c2ccc(F)cc2)CC1	·	·	9%	-5%	·	·	·	·
CCOc1cc(/C=C2/C(=O)ON=C2C)ccc1OCc1ccccc1F	-2%	-10	21µM*	-17%	1	2	?	28µM*
COC(=O)C1=CC(C(=O)c2cccs2)=NN(c2ccc(OC)cc2)C1C(=O)OC (centres undefined)	-12%	-7	?	-17%	i	2	1%	-4%
Cn1cc(S(=O)(=O)c2ccccc2)c(=O)c2cc(F)c(N3CCCCCC3)cc21	·	·	40µM*	49%	·	3	3%	14µM*
Cc1oc2c(C)c3oc(=O)c(CCC(=O)O)c(C)c3cc2c1-c1ccccc1	25%	13	23µM*	4%	·	0	50µM*	13µM*
CC1=CC(C)(C)N(C(=O)CCl)c2ccccc21	-2%	7	6%	-8%	-11	·	·	·
Cc1ccc(C(=O)COC(=O)[C@@H](NC(=O)c2ccco2)C(C)C)s1	-3%	3	0%	·	5	·	·	·
COc1ccc(-c2cn3cccnc3n2)cc1NC(=O)Nc1cc(C)ccc1C	·	·	-12%	253%	·	·	·	·
CC(NCc1ccc(OCc2ccc(Cl)cc2)cc1)C(O)c1ccccc1 (centres undefined)	-10%	-34	-2%	?	27	·	·	·
NNc1nnnc2c1sc1nc(N3CCOCC3)c3c(c12)CCCC3	-3%	-2	52µM*	-9%	1	-2	-15%	?
CC(=O)N(C(C)=O)N1C(=O)/C(=C/c2ccc(Cl)cc2)SC1=S	-13%	9	?	?	-6	7	-19%	50µM*
Cc1ccc(S(=O)(=O)N=Nc2c(O)[nH]c3ccccc23)cc1C	-3%	-4	46µM*	-5%	0	1	217%	45µM*
CCn1c(=O)c2cc(C(=O)N(C)c3cc(C)ccc3OC)sc2c2ccccc21	-17%	1	?	0%	-6	-6	1%	32µM*
Cc1ccc(N2C(=O)CCSC23C(=O)N(Cc2ccccc2)c2ccccc23)cc1F (centres undefined)	·	·	22µM*	-7%	·	-7	-18%	25µM*
COc1cc(/C=C(\C#N)C(=O)Nc2cccc(C(=O)O)c2)ccc1OCc1ccc(F)cc1	-2%	16	-9%	-14%	-10	·	·	·
O=C(Cc1ccccc1[N+](=O)[O-])NCCC1=CCCCC1	8%	-27	13%	-14%	0	·	·	·
Cc1ccccc1NC(=O)CN1CCC(n2nnc3ccccc32)CC1	4%	-16	-4%	-12%	-7	·	·	·
O=C(Nc1ccc(N2CCN(C(=O)c3cccs3)CC2)cc1)c1ccc(Br)o1	-3%	4	10%	·	4	·	·	·
SMILES	ASM inhibitor	KCNH2 3.1 block	IDH1 R132H inh	Anesthetic bind	KCNH2 WT inh	Resorufin autofl	IDH1 WT	mIDH1 confirm
C=CCOc1ccc(Br)cc1/C=C1/SC(=Nc2ccc(C(=O)O)cc2)NC1=O	-2%	1	52µM*	-2%	4	9	71µM*	28µM*
O=C(Nc1cccc(S(=O)(=O)N2CCOCC2)c1)C1CC1	5%	-13	8%	·	-8	·	·	·
COC(=O)NC(c1ccc(Cl)cc1)C(C(C)=O)C(=O)OC (centres undefined)	·	·	·	-1%[15.3 µM]	·	·	·	·
O=C(CSc1nc2ccccc2c(=O)n1CCCN1CCOCC1)Nc1ccc(F)c(Cl)c1	-13%	-28	-7%	·	7	·	·	·
O=C(c1ccncc1)N1N=C(c2ccc(Br)cc2)CC1c1ccccc1O (centres undefined)	-16%	-14	35µM*	?	-10	1	2%	16µM*
O=C(NC(CC(=O)N1CCN(c2ccccc2O)CC1)c1ccccc1)c1ccccc1Cl (centres undefined)	4%	-8	2%	·	-4	·	·	·

Screening data (PubChem BioAssay)
